{
  "source": "ChEMBL document CHEMBL1157539",
  "about": "“Thousands of chemical starting points for antimalarial lead identification” (Nature, 2010)",
  "data": [
    {"tested_on": "Plasmodium falciparum", "assay": "GSK_TCMDC: Inhibition of Plasmodium falciparum Dd2 in whole red blood cells, using parasite LDH activity as an index of growth. Test compounds present at 2uM", "assay_type": "functional", "units": {"Inhibition": "%"}, "values": [
      {"smiles": "CCOC(=O)NCC(=O)Nc1cccc(-c2cccc(-c3nc4cccc(C)c4[nH]3)c2)c1", "Inhibition": 35},
      {"smiles": "Cc1nnsc1C(=O)Nc1cccc(-c2ccc(-c3nc4cccc(C)c4[nH]3)s2)c1", "Inhibition": 44},
      {"smiles": "c1ccc(CCNc2ncnc3c2[nH]c2ccccc23)cc1", "Inhibition": 94},
      {"smiles": "CCOc1cc(C=Cc2nc(O)c3ccccc3n2)cc(Cl)c1O", "Inhibition": 90},
      {"smiles": "CN(C)CCCOc1ccc(CCNCc2cccc(Oc3ccc(Cl)cc3)c2)cc1.O=C(O)C(F)(F)F", "Inhibition": 26}
    ]},
    {"tested_on": "HepG2", "assay": "GSK_TCMDC: Percent inhibition of human HepG2 cell line. Test compounds present at 10uM.", "assay_type": "functional", "units": {"Inhibition": "%"}, "values": [
      {"smiles": "COc1cc(CCNc2nc(NCc3ccccc3-c3ccccc3)nc(N3CCC(N)CC3)n2)ccc1O.O=C(O)C(F)(F)F", "Inhibition": 25},
      {"smiles": "CN(c1ccc2c(c1)nc(NCc1ccc(F)cc1)n2C)c1ccnc(Nc2ccc(CS(C)(=O)=O)cc2)n1.Cl", "Inhibition": 48},
      {"smiles": "COc1ccc2c(=NN=Cc3cccc(Cl)c3)cc(C)[nH]c2c1", "Inhibition": 3},
      {"smiles": "Cc1cccc(C)c1CNc1ccnc2cc(C#N)ccc12.Cl", "Inhibition": 20},
      {"smiles": "COc1cc2ncnc(NCCc3ccccc3Cl)c2cc1OC", "Inhibition": 0},
      {"smiles": "CCN(CC)CCN(Cc1ccc(-c2ccc(Br)cc2)cc1)C(=O)Cn1c(CCc2cccc(F)c2F)nc(=O)c2ccccc21.O=C(O)C(O)C(O)C(=O)O", "Inhibition": 37},
      {"smiles": "Cc1cccc2nc(-c3ccc(-c4cccc(CNCc5ccc(CN)cc5)c4)s3)[nH]c12.O=C(O)C(F)(F)F", "Inhibition": 11},
      {"smiles": "CC(=O)Nc1nc(C(=O)Nc2ccc(-c3cccc(-c4nc5cc(F)ccc5[nH]4)c3)cc2)cs1", "Inhibition": 86},
      {"smiles": "Cc1cc(Br)cnc1CCCCNc1cc(=O)c2ccccc2[nH]1.Cl", "Inhibition": 0},
      {"smiles": "O=C(O)C(F)(F)F.c1ccc2c(c1)CN(Cc1cc3ccccc3[nH]1)CC1(CCN(Cc3c[nH]c4cnccc34)CC1)O2", "Inhibition": 27},
      {"smiles": "O=C(Nc1ccc2ccccc2c1)c1ccc(CN2CCC(Cc3ccccc3)CC2)cc1", "Inhibition": 38},
      {"smiles": "Cc1ccc(Cl)cc1N1CCN(CCCNC(=O)C2CCN(c3nc4ccccc4[nH]3)CC2)CC1", "Inhibition": 41},
      {"smiles": "O=C(O)C(F)(F)F.O=C1CCCN1CCCNCc1ccc(-c2cccc(-c3nc4cc(C(F)(F)F)ccc4[nH]3)c2)cc1", "Inhibition": 14},
      {"smiles": "CCOC(=O)/C(=N\\OC(C(=O)OC(C)(C)C)c1ccccc1)c1csc(NC(c2ccccc2)(c2ccccc2)c2ccccc2)n1", "note": "(stereo not given)", "Inhibition": 14},
      {"smiles": "N#Cc1cccc(NC(=O)Nc2ccc(CC(=O)N3CCc4cc(Cl)c(N5CCN(C/C=C/c6ccccc6)CC5)cc43)cc2)c1", "Inhibition": 0},
      {"smiles": "CN1CCCc2ccc(NC(=O)Nc3ccc(Cl)c(Cl)c3)cc2C1", "Inhibition": 0},
      {"smiles": "CS(=O)(=O)N1CC2(CCN(CCC(NC(=O)Nc3ccccc3)c3ccc(Cl)c(Cl)c3)CC2)c2ccccc21", "note": "(stereo not given)", "Inhibition": 23},
      {"smiles": "COc1ccc2cc(-c3nc(-c4c(Cl)cccc4Cl)[nH]c3-c3ccnc(NCCC4CCCN4C)c3)ccc2c1.O=C(O)C(F)(F)F", "note": "(stereo not given)", "Inhibition": 11},
      {"smiles": "CNC(=O)c1ccc2nc(C3CC3)n(CC3CCN(S(=O)(=O)c4cccc(Cl)c4)CC3)c2c1.O=C(O)C(F)(F)F", "Inhibition": 0},
      {"smiles": "O=C(Nc1cccc(CN2CCCN(Cc3ccc(F)cc3)CC2)c1)c1ccc(Cl)c(Cl)c1.O=C(O)C(F)(F)F", "Inhibition": 27},
      {"smiles": "CCCOc1cc(OCCC)cc(-c2cc(=O)c3ccccc3[nH]2)c1", "Inhibition": 33},
      {"smiles": "CC(=O)N(C)c1cccc(C(=O)Nc2cccc(-c3ccc(-c4nc5cc(C(F)(F)F)ccc5[nH]4)cc3)c2)c1", "Inhibition": 63},
      {"smiles": "Cc1ccc2nc(C)cc(Nc3ccccc3O)c2c1.Cl", "Inhibition": 0},
      {"smiles": "c1ccc(CNc2nc(NCCc3c[nH]cn3)nc(N3CCCC4CCCCC43)n2)cc1", "note": "(stereo not given)", "Inhibition": 0},
      {"smiles": "N#Cc1ccc(N2CCN(Cc3cccc(-c4cccc(-c5nc6cc(C(F)(F)F)ccc6[nH]5)c4)c3)CC2)nc1.O=C(O)C(F)(F)F", "Inhibition": 15},
      {"smiles": "Cc1nc(N)nc(N)c1-c1cccc(Cl)c1", "Inhibition": 60},
      {"smiles": "O=C(Cc1ccc(NC(=O)c2ccc(O)c(-c3ccc(Cl)c(Cl)c3)c2)cc1)NCCc1ccc(Cl)c(Cl)c1", "Inhibition": 0},
      {"smiles": "CS(=O)(=O)N1CC2(CCN(CCC(NC(=O)/C=C/c3ccccc3)c3ccc(Cl)c(Cl)c3)CC2)c2ccccc21", "note": "(stereo not given)", "Inhibition": 18},
      {"smiles": "O=S(=O)(c1c(Cl)cc(Cl)cc1Cl)N1CCCCC(c2ccc(Cl)cc2)=N1", "Inhibition": 11},
      {"smiles": "O=C(O)C(F)(F)F.c1ccc(CCNc2ccnc(Nc3ccc4[nH]nnc4c3)n2)cc1", "Inhibition": 33},
      {"smiles": "CS(=O)(=O)NCCCNCc1ccc(-c2ccc(-c3nc4cc(F)ccc4[nH]3)s2)cc1.O=C(O)C(F)(F)F", "Inhibition": 23},
      {"smiles": "COc1cccc(C(=O)NCCc2cccc(Cl)c2)c1OCc1ccccc1", "Inhibition": 0},
      {"smiles": "CC(=O)Oc1cc(C)ccc1C1CCN(CCCCNC(=O)c2ccc(-c3ccc(C(F)(F)F)cc3)cc2)CC1", "Inhibition": 54},
      {"smiles": "Cc1ccccc1Nc1nc(NCCCO)c2ccccc2n1.Cl", "Inhibition": 0},
      {"smiles": "COc1cc(C(=O)N2CCN(C(C)C)CC2)ccc1CN(C)CCCN1CCN(c2cccc(Cl)c2Cl)CC1.Cl", "Inhibition": 56},
      {"smiles": "CCOC(=O)NCC(=O)Nc1cccc(-c2cccc(-c3nc4cccc(C)c4[nH]3)c2)c1", "Inhibition": 14},
      {"smiles": "Cc1nnsc1C(=O)Nc1cccc(-c2ccc(-c3nc4cccc(C)c4[nH]3)s2)c1", "Inhibition": 46},
      {"smiles": "c1ccc(CCNc2ncnc3c2[nH]c2ccccc23)cc1", "Inhibition": 50},
      {"smiles": "CCOc1cc(C=Cc2nc(O)c3ccccc3n2)cc(Cl)c1O", "Inhibition": 25},
      {"smiles": "CN(C)CCCOc1ccc(CCNCc2cccc(Oc3ccc(Cl)cc3)c2)cc1.O=C(O)C(F)(F)F", "Inhibition": 57}
    ]}
  ]
}
